A number with no mark means an inactive call. Activity calls are given as the source filed them.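 How the source made its calls, unless noted: active means compounds that lower survival of DLD-1 colon cancer cells in the luminescence readout, no cutoff given; inactive means the rest.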

Test system in the first experiment: not listed separately
Kind of experiment: decreased DLD-1 cellular survival, CellTiter-Glo luminescent readout, NPC compound collection, primary HTS (AID 1117346). To be noted: DLD-1 viability, CellTiter-Glo luminescence; at 20 µM (top of the series). A general note: Cellular ATP, detected with luciferase, serves as a proxy for viable cell number.
Take `COCCCOc1ccnc(CS(=O)c2nc3ccccc3[nH]2)c1C` (centres undefined): the viability decrease (inhibition) was -10.8%.

For `N=c1nc(N2CCCCC2)cc(N)n1O`, the viability decrease (inhibition) is 7.1%. The same measure, in the same setting: the figure for `Cc1ccc(-n2nc(C(C)(C)C)cc2NC(=O)Nc2ccc(OCCN3CCOCC3)c3ccccc23)cc1` is 31%; for `CC(C)CCCC(C)NCCC(C)C` (centres undefined) it is 1.8%. Take `CC(C)NCC(O)COc1cccc2[nH]ccc12` (centres undefined): the viability decrease (inhibition) was -7.1%. Regarding `COc1ccccc1N1CCN(CCCCNC(=O)c2ccc(-c3ccc(C(C)=O)cc3)cc2)CC1`, the viability decrease (inhibition) is 13.8%.

Take `CCn1cc(C(=O)O)c(=O)c2ccc(C)nc21`: the viability decrease (inhibition) is -0.43%.

In the case of `CN(C)C(=O)C(CCN1CCC(O)(c2ccc(Cl)cc2)CC1)(c1ccccc1)c1ccccc1`, the viability decrease (inhibition) is 88.2% (active). With `Cc1cc(NS(=O)(=O)c2ccc(N)cc2)no1`, the viability decrease (inhibition) is 3.95%. Still for that read-out and setting: then `CC(C)(C)NC(=O)[C@@H]1C[C@@H]2CCCC[C@H]2CN1C[C@@H](O)[C@H](Cc1ccccc1)NC(=O)[C@H](CC(N)=O)NC(=O)c1ccc2ccccc2n1`, with 88.3% (active). On the same count and under the same terms, the figure for `CCCC(CCC)C(=O)O` is 13.5%; for `O=C1CN(/N=C/c2ccc([N+](=O)[O-])o2)C(=O)N1` it is 8.55%. Still for that read-out and setting: then `COc1cc(Cc2cnc(N)nc2N)cc(OC)c1OC`, with 9.15%. With `COC(=O)C1=C(C)NC(C)=C(C(=O)OCCN(C)Cc2ccccc2)C1c1cccc([N+](=O)[O-])c1` (centres undefined), the viability decrease (inhibition) was 84.9% (active). On to `C[C@@H](C1=C(CCN(C)C)Cc2ccccc21)c1ccccn1`, for which the viability decrease (inhibition) is -48.2%. On the same count and under the same terms, the figure for `Cc1cc(-n2nc3ccc(Cl)cc3n2)c(O)c(C(C)(C)C)c1` is 8%; for `CCO[C@H](Cc1ccc(OCCc2ccc(OS(C)(=O)=O)cc2)cc1)C(=O)O` it is -11.3%; for `O=C(CCCN1CCC(O)(c2ccc(Cl)cc2)CC1)c1ccc(F)cc1` it is 35.5%.

On to `COc1ccc2c(c1)C(=O)N(CCc1ccc(S(=O)(=O)NC(=O)NC3CCCCC3)cc1)C(=O)C2(C)C`, for which the viability decrease (inhibition) was 94% (active).

On to `CC12CCC(CC1)C(C)(C)O2`, for which the viability decrease (inhibition) is 4.4%. Same read-out and setting: the figure for `C[C@@H](c1ncncc1F)C(O)(Cn1cncn1)c1ccc(F)cc1F` (some centres undefined) is -4.3%; for `CC(C)(C)NCC(O)c1ccc(O)c(CO)c1` (centres undefined) it is -10%. Take `CCN(CC)CCOc1ccc(Cc2ccccc2)cc1`: the viability decrease (inhibition) was 55.9% (active). Still for that read-out and setting: the figure for `COc1ccc2cc([C@H](C)C(=O)O)ccc2c1` is -14.8%; for `COc1c2occc2cc2ccc(=O)oc12` it is 8.4%. For `NC(=O)c1cccnc1`, the viability decrease (inhibition) is 4.3%. On the same count and under the same terms, then `COCCOCC(OC)OC`, with 6.9%; and `CN/C(=C\[N+](=O)[O-])NCCSCc1ccc(CN(C)C)o1`, with -22.7%. Same read-out and setting: then `CO[C@]1(NC(=O)CSC(F)F)C(=O)N2C(C(=O)O)=C(CSc3nnnn3CCO)CO[C@H]21`, with -3.6%; and `CNCCCN1c2ccccc2CCc2ccccc21`, with 33.3%. The same measure, in the same setting: the figure for `CN1C(=O)CC[C@H]1c1cccnc1` is 14.2%; for `CCCC(=O)Nc1ccc(OCC(O)CNC(C)C)c(C(C)=O)c1` (centres undefined) it is -8.8%; for `O=C(O)CCc1nc(-c2ccccc2)c(-c2ccccc2)o1` it is -5.7%. With `CC(C)OC(=O)C(C)(C)Oc1ccc(C(=O)c2ccc(Cl)cc2)cc1`, the viability decrease (inhibition) is 57.5% (active). Turning to `O=C(O)C1CCC1`, the viability decrease (inhibition) is 6.3%. For `CCN(CC)CC(=O)Nc1c(C)cc(C)cc1C`, the viability decrease (inhibition) is -2% (active).

Take `CC(C(=O)O)c1cccc(C(=O)c2ccccc2)c1` (centres undefined): the viability decrease (inhibition) is -13.8%. The same measure, in the same setting: then `CN1CCN(C2=Nc3cc(Cl)ccc3Nc3ccccc32)CC1`, with 14.1%. Still for that read-out and setting: then `Oc1ccc(O)cc1`, with -15%; and `COC(=O)C1=C(C)NC(C)=C(C(=O)OC)C1c1ccccc1[N+](=O)[O-]`, with 93.1% (active).

In a further experiment the target is 6-phosphogluconate dehydrogenase, decarboxylating (Homo sapiens) (UniProt P52209). The experiment is described as follows: 6PGD enzyme inhibitors, primary screen, biochemical, human, recombinant enzyme, NADPH absorbance (AID 1159550;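 active means at least 20% inhibition of 6-phosphogluconate dehydrogenase activity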). To be noted: recombinant 6PGD, NADPH absorbance 341 nm; at 10 µM; stronger effect = higher value.
Sequence of 6-phosphogluconate dehydrogenase, decarboxylating (Homo sapiens) (P52209 whole entry, looked up): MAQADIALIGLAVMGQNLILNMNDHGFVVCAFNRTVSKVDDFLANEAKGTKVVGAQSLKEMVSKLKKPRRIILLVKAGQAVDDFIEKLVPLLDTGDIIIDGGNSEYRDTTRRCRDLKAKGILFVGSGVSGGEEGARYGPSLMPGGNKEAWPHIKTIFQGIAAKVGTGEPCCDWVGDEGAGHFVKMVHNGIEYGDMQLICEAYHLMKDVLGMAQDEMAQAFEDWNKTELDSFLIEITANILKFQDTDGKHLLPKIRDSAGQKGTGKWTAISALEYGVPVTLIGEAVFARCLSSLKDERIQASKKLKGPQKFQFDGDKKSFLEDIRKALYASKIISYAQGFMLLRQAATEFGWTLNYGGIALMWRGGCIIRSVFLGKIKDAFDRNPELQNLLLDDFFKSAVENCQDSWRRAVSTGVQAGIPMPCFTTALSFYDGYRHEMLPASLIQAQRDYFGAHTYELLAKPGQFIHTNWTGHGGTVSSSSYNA
On to `N=c1nc(N2CCCCC2)cc(N)n1O`, for which the inhibition (usually the drop in the measured response relative to a control, in per cent) is 0.805%. The same measure, in the same setting: the figure for `CC(C)NCC(O)COc1cccc2[nH]ccc12` (centres undefined) is 11.4%. Take `CCn1cc(C(=O)O)c(=O)c2ccc(C)nc21`: the inhibition was -7.36%. The same measure, in the same setting: then `CN(C)C(=O)C(CCN1CCC(O)(c2ccc(Cl)cc2)CC1)(c1ccccc1)c1ccccc1`, with 1.17%; and `Cc1cc(NS(=O)(=O)c2ccc(N)cc2)no1`, with 11.1%; and `CCCC(CCC)C(=O)O`, with 13.2%. As for `O=C1CN(/N=C/c2ccc([N+](=O)[O-])o2)C(=O)N1`, the inhibition is -10.5%. Still for that read-out and setting: the figure for `COc1cc(Cc2cnc(N)nc2N)cc(OC)c1OC` is -0.293%; for `COC(=O)C1=C(C)NC(C)=C(C(=O)OCCN(C)Cc2ccccc2)C1c1cccc([N+](=O)[O-])c1` (centres undefined) it is -13.8%. On the same count and under the same terms, the figure for `O=C(CCCN1CCC(O)(c2ccc(Cl)cc2)CC1)c1ccc(F)cc1` is -6.6%.

For the compound `CC12CCC(CC1)C(C)(C)O2`, the inhibition is -15.6%. Same read-out and setting: the figure for `CC(C)(C)NCC(O)c1ccc(O)c(CO)c1` (centres undefined) is 0.167%; for `COc1ccc2cc([C@H](C)C(=O)O)ccc2c1` it is -2.26%; for `COc1c2occc2cc2ccc(=O)oc12` it is 3.81%.

Turning to `CN/C(=C\[N+](=O)[O-])NCCSCc1ccc(CN(C)C)o1`, the inhibition was -3.38%. Still for that read-out and setting: the figure for `CNCCCN1c2ccccc2CCc2ccccc21` is 3.76%; for `CN1C(=O)CC[C@H]1c1cccnc1` it is 7.9%; for `CCCC(=O)Nc1ccc(OCC(O)CNC(C)C)c(C(C)=O)c1` (centres undefined) it is 5.09%. For the compound `O=C(O)CCc1nc(-c2ccccc2)c(-c2ccccc2)o1`, the inhibition was -3.27%.

With `CC(C)OC(=O)C(C)(C)Oc1ccc(C(=O)c2ccc(Cl)cc2)cc1`, the inhibition was 13.2%. Same read-out and setting: then `CC(C(=O)O)c1cccc(C(=O)c2ccccc2)c1` (centres undefined), with -9.9%; and `CN1CCN(C2=Nc3cc(Cl)ccc3Nc3ccccc32)CC1`, with -3.75%; and `Oc1ccc(O)cc1`, with 10.8%. Same read-out and setting: the figure for `COC(=O)C1=C(C)NC(C)=C(C(=O)OC)C1c1ccccc1[N+](=O)[O-]` is -13.6%.

For the origin of these results see PubChem BioAssay.
